# Among all 2,400 compounds or so, about 40 (2%) were called active. About 1% were inconclusive and are not listed.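 The calls were made as follows: active = inhibition at or above 60%; inconclusive = inhibition from 0% up to below 60%; inactive = no inhibition observed.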 The full list was thinned out, with actives kept by preference.
# Test: qHTS Assay for Small Molecule Inhibitors of Mitochondrial Division or Activators of Mitochondrial Fusion: Hit Validation in Malachite Green Assay;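 as to inhibition: plate controls were DMSO wells with GTPase for no effect and protein-free buffer wells for full effect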
# Conditions: purified GTPase, malachite green phosphate release, A650; active compounds read high
# Excerpt: The budding yeast S. cerevisiae is a powerful system to study mitochondrial fusion. Unlike other organisms, yeast cells without functional mitochondrial DNA (mtDNA) can be propagated and studied as long as they maintain a mitochondrial compartment and are provided with a fermentable carbon source. When mitochondrial fusion is blocked in yeast, mitochondrial tubules rapidly fragment and division continues unopposed. Under conditions where fusion is compromised in mammalian cells, nearly identical changes in mitochondrial structure have been observed. Thus, these findings indicate that steady state mitochondrial structure in cells is a characteristic and specific indicator of fusion activity. Mounting evidence has pointed to a connection between mitochondrial dynamics and apoptosis in mammalian cells. These studies indicate that in mammalian cells mitochondrial dynamics are more integrated into cellular processes than in yeast cells and have evolved not only to distribute the organelle but also to aid in the regulation of cellular homeostasis. Mitochondrial fusion proteins attenuate apoptosis by inhibiting the release of cytochrome c from mitochondria, in part by controlling cristae structures. Thus, small molecules that inhibit mitochondrial fusion may promote apoptosis and potentially act as novel chemotherapeutics and stimulation of apoptosis has become an attractive target of anti-cancer therapies. To identify inhibitors of mitochondrial division, we exploit the growth phenotypes of mitochondrial fusion-defective mutants. The temperature sensitive fusion alleles, such as fzo1-1 and mgm1-5, cause mitochondrial membranes to fragment in cells under non-permissive conditions and cells lose mtDNA, and are unable to grow in the presence of non-fermentable carbon source glycerol. Inhibiting mitochondrial division rescues growth. The hits were tested by the assay provider in a malachite green assay. NIH Chemical Genomics Center [NCGC] NIH Molecular Libraries Probe Production Centers Network [MLPCN] MLPCN Grant: MH081279 Assay Submitter (PI): Jodi M. Nunnari
# Malachite Green Reagent Malachite Green carbinol base- Aldrich 229105 Ammonium molybdate - Sigma A7302 For 100 mL Malachite Green reagent in 1N HCl 16 mL conc. HCL + 32 mL H20 = 48 mL 4N HCl 34 mg malachite green base into 40 mL 1N HCl (10 mL 4N HCl + 30 mL H20) 1 g ammonium molybdate in 15 mL 4N HCl Mix Solutions together. Bring up to […] with H2O. Filter using a 0.2 um tissue culture filter unit (has plastic bottle attached) store at 4 masculine C. (Avoid Glassware/Plastics washed in detergent. Mix solutions in 50 mL conical vials.) For 20 uL reaction volume 1.0 uL Test Drug or DMSO: Added first to each well […]: 25 mM Hepes/Pipes pH 7.0 (H/P) 2.0 uL: 50 mM MgCl2 (final 5mM) 2.32 uL: 1 M NaCl (with contributing protein salt, Final = 150mM) 13.4 uL per reaction. Can be mixed in larger volume (Mini Master Mix) 1.6 uL: Protein 7.5 uM or Protein Freezing Buffer. (Final = 0.6uM) After Protein Added to mini Master Mix, 15ul Total Master Mix added to each well with drug. 4 uL: 500 uM GTP (Final = 100uM), Dilute with 25 mM H/P, store on ice. 20 uL Total Volume Make Master Mix: (Calculate desired reactions and add a few for multi-channel pipetting volume). Multiply the number of desired reactions by 13.4 uL for total Mini Master volume. Multiply the number of desired reactions by 1.6 uL for total Protein volume. Mix, and keep on ice until added to wells. Add 15 uL of Master Mix to each reaction well, incubate with drug for 10 min. For Positive (No Drug) controls add 15 uL Master Mix to wells with only 1 uL DMSO. Make PFB (Protein Freezing Buffer) (no Protein) Master Mix. Multiply the number of desired reactions by 13.4 uL for total Mini Master volume. Multiply the number of desired reactions by 1.6 uL for total PFB volume. Mix, and keep on ice until added to wells Add 10 uL of PFBMaster Mix to each Phosphate Standards well, and 15 uL to each negative control well with DMSO. […]
row,SMILES,inhibition
1,COC(=O)c1cc2c(ccn2-c2ccc(F)cc2)n1Cc1ccc(OC(C)=O)cc1,inactive
2,CC(C)(C)c1ccc(/C=C/C(=O)Nc2ncccn2)cc1,inactive
3,O=C(Nc1nnc(-c2ccccc2)o1)c1cc(-c2cccs2)nc2ccccc12,inactive
4,N#Cc1c(NC(=O)C2CC2)sc2c1CCCCC2,inactive
5,CCCc1nnc(NC(=O)CCC(=O)O)s1,inactive
6,CCNC(=O)c1ccccc1CCc1ccccc1,inactive
7,Cc1cc(SCC(=O)c2ccc(Cl)cc2)nc(=O)[nH]1,96.8% (active)
8,O=C(c1ccc(COc2ccc(Cl)cc2)o1)N1CCN(Cc2ccc3c(c2)OCO3)CC1,inactive
9,O=C(N/N=C/c1cn(-c2cccs2)nc1-c1ccccc1)c1ccccc1Cl,inactive
10,CCOC(=O)c1c(CN2CCN(c3ccccc3)CC2)oc2ccc(O)cc12,inactive
11,Cc1ccc(C)c(N2CCN(C(=O)c3csc4ccccc34)CC2)c1,inactive
12,O=C(/C=C/c1cccs1)N1CCC2(CC1)Oc1ccc(Cl)cc1C(=O)C21CC(c2cccnc2)=NO1 (stereo not drawn),inactive
13,COc1ccc(Nc2ncc(C(=O)N3CCN(Cc4ccccc4)CC3)c3ccccc23)cc1,inactive
14,COc1ccc(C2=NOC(Cn3nc(C(=O)NCc4ccco4)cc3-c3ccccc3)C2)cc1 (stereo not drawn),inactive
15,N#Cc1c(NC(=O)c2ccc(Cn3cc(Br)cn3)o2)sc2c1CCCCCC2,97.3% (active)
16,Nc1nc(Nc2cccc(Cl)c2)nc(NCc2ccco2)c1[N+](=O)[O-],inactive
17,COc1ccc(NC(=O)CN(C)C(=O)c2ccccc2CCc2ccccc2)cc1,inactive
18,CCOC(=O)c1ccc(NC(=S)N2CCSC2c2ccc(Cl)cc2)cc1 (stereo not drawn),inactive
19,CCOc1ccc(C(=O)CCN2CCCCC2)cc1,inactive
20,C#CCOc1ccc(/C=C2\SC(=S)N(Cc3cccnc3)C2=O)cc1,inactive
21,CC1CCc2nc3ccc(S(=O)(=O)N4CCC(C(=O)NCc5ccccc5Cl)CC4)cc3c(C(=O)O)c2C1 (stereo not drawn),inactive
22,Cn1c(=O)c2c(nc(Oc3ccccc3Cl)n2C)n(C)c1=O,inactive
23,COc1cccc(-c2nnc(NC(=O)c3ccc4ncsc4c3)o2)c1,inactive
24,Cc1c(/C=N\NC(=O)C2COc3ccc(C(C)(C)C)cc3O2)c2ccccc2n1C (stereo not drawn),inactive
25,COc1ccc(/C(N)=N/OC(=O)C2CCC(=O)N2S(=O)(=O)c2ccc(C)cc2)cc1 (stereo not drawn),inactive
26,CCCc1ccc(-c2csc(NC(=O)C3=COCCO3)n2)cc1,inactive
27,CCCCSc1nnc(-c2ccc(C)cc2)c2ccccc12,inactive

row,SMILES,inhibition
1,CCOC(=O)c1c(C)[nH]c(C)c1C(=O)COC(=O)/C=C/c1ccc(Cl)cc1,inactive
2,S=C(Nc1ccc(Oc2ccccc2)cc1)NC1CCCCC1,inactive
3,O=C1/C(=C\c2ccc(O)c(O)c2)SC(=S)N1Cc1ccccc1,94.2% (active)
4,CCC(CC)C(=O)Nc1cc(C(=O)OC)ccc1C(=O)OC,inactive
5,O=C(Nc1ccccc1N1CCCC1)c1ccc2ccccc2c1,inactive
6,COc1ccc(-c2nn(-c3ccccc3)cc2/C=N/Nc2ccc3ccccc3n2)cc1OC,inactive
7,O=C1C=C(c2cccc(Cl)c2)C[C@@H](c2ccc3c(c2)OCO3)C1,inactive
8,Clc1ccc(C[n+]2csc3ccccc32)cc1,71.7% (active)
9,CC1=C(C(=O)OCc2ccccc2)C(/C=C/c2ccccc2)N2C(=O)CCSC2=N1 (stereo not drawn),inactive
10,COC(=O)[C@@]12CCCCN1[C@H](c1ccc(-c3ccc(OC)cc3)c(OC)c1)[C@@H]1C(=O)N(C)C(=O)[C@@H]12,inactive
11,CCN(CC)c1ccc(/C=N/NC(=O)c2ccc([N+](=O)[O-])cc2)cc1,inactive
12,O=C(CCc1ccc(Oc2cc([N+](=O)[O-])cc([N+](=O)[O-])c2)cc1)Nc1cccc(Cl)c1,inactive
13,c1ccc(-c2nnc3sc(-c4csc5c4CCCC5)nn23)cc1,99.9% (active)
14,COc1ccc(-c2cc(=O)oc3c(C)c(OC(C)C(C)=O)ccc23)cc1 (stereo not drawn),inactive
15,CC(/C=N/NC(=O)CSc1nnc(SCc2ccccc2)s1)=C\c1ccco1,inactive
16,Cc1ccc(C(=O)CSc2nc(C(C)C)nc3ccccc23)cc1,inactive
17,Cc1ccc(C(=O)c2c(NC(=O)c3ccccc3C)sc(C)c2C)cc1,inactive
18,COc1ccccc1C1CC(c2ccc(Br)cc2)=NN1C(=O)c1cccnc1 (stereo not drawn),inactive
19,CCNC(=O)C(=O)N/N=C/c1cc([N+](=O)[O-])ccc1O,78.8% (active)
20,Cc1cccn2c(=O)c(/C=C(\C#N)C(=O)NCc3ccco3)c(N3CCCCC3)nc12,inactive
21,O=C(c1cc(COc2cccc3cnccc23)on1)N1CCC(c2ccccc2Cl)C1 (stereo not drawn),inactive
22,CCCc1cc(C(N)=O)c(NC(=O)c2ccoc2C)s1,101% (active)
23,CC(C)COc1ccc(S(=O)(=O)NNC(=O)c2cc3ccccc3o2)cc1,inactive
24,CNc1ccc(Br)cc(C(=O)/C=C/c2ccc(OC)cc2OC)c1=O,90.1% (active)
25,c1ccc(C(c2ccccc2)N2CCN(Cc3nnnn3C3CCCC3)CC2)cc1,inactive
26,NC(=O)c1cc(Cc2ccccc2)sc1NC(=O)c1ccco1,102% (active)

# Reference: PubChem BioAssay AID602289 (National Center for Advancing Translational Sciences (NCATS), 2012)
